Mtb betalactam: beta-lactam sensitization of Mtb H37Rv. inhibition, % at 25 µM. 330,000 tested, 0.27% active. AID 434955. M. tuberculosis H37Rv growth with meropenem, percent inhibition; call rule not given here;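 also: growth measured after seven days incubation then overnight dye step; 0% = bacteria only wells and 100% = bacteria with antibiotic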
GDH-TPI counter: inhibits GDH-TPI coupling enzymes, artifact for Mtb FBA screen; inhibition, % at 4.8 µM; 360,000 tested, 1.2% active; GDH-TPI coupled enzyme counterscreen, NADH absorbance; AID 588335; in the data active = inhibition above about 30%;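 also: 0% = DMSO wells and 100% = wells lacking the enzyme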
Rv3671c inh: inhibitors of M. tuberculosis serine protease Rv3671c; inhibition, % at 5.96 µM; 320,000 tested, 0.048% active; AID 2606; in the data active = inhibition above about 38%;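 also: extracellular domain of Rv3671c used as enzyme; 0% = enzyme with DMSO and 100% = no enzyme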
UGM FP inh: inhibitors of M. tuberculosis UDP-galactopyranose mutase | AID 504406 | 320,000 tested, 0.06% active | P9WIQ1 | purified UGM, fluorescence polarization probe displacement | inhibition, % at 10 µM; in the data active = inhibition above about 10%, passing the limit was not always enough
Target sequence (P9WIQ1 whole entry, looked up): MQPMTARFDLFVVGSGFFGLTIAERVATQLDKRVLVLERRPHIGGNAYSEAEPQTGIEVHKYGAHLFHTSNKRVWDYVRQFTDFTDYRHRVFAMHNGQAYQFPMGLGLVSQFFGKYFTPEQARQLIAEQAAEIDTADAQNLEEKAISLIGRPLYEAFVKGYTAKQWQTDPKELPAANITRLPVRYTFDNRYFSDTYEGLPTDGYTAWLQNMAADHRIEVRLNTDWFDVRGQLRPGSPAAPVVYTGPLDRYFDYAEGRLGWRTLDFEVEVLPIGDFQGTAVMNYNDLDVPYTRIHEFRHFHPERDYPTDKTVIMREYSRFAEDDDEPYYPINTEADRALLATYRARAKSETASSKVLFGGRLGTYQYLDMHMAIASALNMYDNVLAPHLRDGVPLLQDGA
FBA Mtb inh: inhibitors of M. tuberculosis fructose-bisphosphate aldolase; purified M. tuberculosis FBA, fluorescence read-out; inhibition, % at 1 µM; 360,000 tested, 2.3% active; in the data active = inhibition above about 27%;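 also: 0% = vehicle and 100% = reference inhibitor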
SSB-PriA inh: inhibitors of Klebsiella pneumoniae PriA binding to SSB C-terminal tail | AlphaScreen SSBct-PriA binding, biotinylated peptide | inhibition, % at 33 µM | 430,000 tested, 0.6% active | AID 1272365; in the data active = inhibition mostly above about 37%, no sharp cut-off; inactive = mostly below about 20%;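 also: plate controls were negative control peptide for no effect and reference peptide for full effect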
Active calls of the source: *; i = inactive; ? = inconclusive; nt = not tested or not shown; + = active, no number; ! = not confirmed by another sample. Rows were chosen to be rich in hits. Some 3.2% of all compounds tested hit in one or more screens of this group.

SMILES	Mtb betalactam	GDH-TPI counter	Rv3671c inh	UGM FP inh	FBA Mtb inh	SSB-PriA inh
COc1ccc2c(Cl)c(C(=O)N/N=C/c3ccc4c(c3)OCO4)sc2c1	3	47*	-1	-1	0	nt
COc1ccccc1NC(=O)c1ccc(NC(=O)CN2CCCC2)cc1	-6	-1	6	7	1	47*
CC(NC(=O)c1ccc(=O)oc1)c1ccccc1 (centres undefined)	-7	59*	8	2	0	-11
Cc1cc2c(C)nc(NN=Cc3ccc([N+](=O)[O-])cc3)nc2o1	nt	nt	nt	nt	nt	-7
O=c1c2ccccc2nc2n1CCCCN2	-6	3	7	0	68*	-17
Cc1cc2ncc(CCCNC(=O)c3cc(C4CC4)on3)cn2n1	nt	nt	nt	nt	nt	22
Cc1cc(=O)oc2c(CN3CCC(C)CC3)c(O)c(Cl)cc12	7	15	9	5	+	-3
Cc1cc(NN=Cc2ccc(N(C)C)cc2)c2ccccc2n1	nt	nt	nt	nt	nt	-35
COc1ccc(-c2ccc(N3CCCC(C(=O)N4CCOCC4)C3)nn2)cc1 (centres undefined)	nt	nt	nt	nt	nt	-13
CCOc1cc(S(=O)(=O)NCc2ccc(OC)cc2)c(OCC)cc1-n1cnnn1	?	14	0	-3	6	-10
Cc1cc(C)n(CC(=O)NC2CCCCC2)c(=O)c1-c1nc(-c2ccccc2)no1	nt	nt	nt	nt	nt	-7
COc1ccc(S(=O)(=O)NC(C)Cc2ccoc2)cc1Cl (centres undefined)	nt	nt	nt	nt	nt	-8
CCOC(=O)CCc1c(C)c2ccc(O)cc2oc1=O	2	1	-8	-2	+	-6
CC1(C)CC(NC(=O)Nc2ccc([N+](=O)[O-])cc2)CC(C)(C)N1	9	32*	-5	2	-1	10
C/C(=N\Nc1cccc(C(=O)O)c1)c1cc2ccccc2o1	2	48*	8	-2	-2	nt
O=C1C(Cl)=C(NC(=O)c2ccccc2)C(=O)C(Cl)=C1NC(=O)c1ccccc1	17	34*	-119	0	5	1
CCOC(=O)c1ccc(NC(=O)CCSc2nc(N)c3c(C)c(C)sc3n2)cc1	nt	nt	nt	nt	nt	-11
COc1ccc(/C=C/C(=O)NC(=S)Nc2ccc(S(=O)(=O)Nc3cc(C)on3)cc2)cc1	3	35*	-48	1	0	1
O=C(c1csc(Nc2ccccc2)n1)N1CCN(c2ccccc2F)CC1	nt	nt	nt	nt	nt	26*
COc1ccccc1C(C)Nc1ccc(S(=O)(=O)N2CCOCC2)cc1[N+](=O)[O-] (centres undefined)	nt	nt	nt	nt	nt	70*
O=C(Nc1ccccc1Cc1nc(-c2cnccn2)no1)c1ccc2ncsc2c1	nt	nt	nt	nt	nt	-2
O=C(O)c1ccccc1NS(=O)(=O)c1ccc(N/N=C/c2ccc(O)c(O)c2)c([N+](=O)[O-])c1	nt	46*	nt	nt	1	nt
Cc1cc(C)c(C#N)c(=O)[nH]1	nt	nt	nt	nt	nt	-6
CCOC(=O)c1c(NC(=O)CSc2c(-c3ccccc3)[nH]c3ccccc23)sc2c1CCCC2	nt	nt	nt	nt	nt	-2
CN(C)c1ccc(NC(=O)Nc2csc3ccccc23)cc1	-2	-6	18	-1	1	40*
SMILES	Mtb betalactam	GDH-TPI counter	Rv3671c inh	UGM FP inh	FBA Mtb inh	SSB-PriA inh
Cc1nn2cnnc2c(C)c1Cc1c(F)cccc1Cl	0	-3	-2	3	141*	6
CCOC(=O)CSc1nnc(CNC(=O)c2ccc([N+](=O)[O-])cc2)n1Cc1ccccc1	nt	nt	nt	nt	nt	4
CNc1ccc(-c2cccc(CO)c2)cn1	nt	7	nt	nt	171*	nt
O=C(NCc1ccc2c(c1)OCO2)c1nnc2n(c1=O)CCN2c1ccccc1	nt	nt	nt	nt	nt	-3
COc1cc(/C=N\NC(=O)c2ccc(Cn3nc([N+](=O)[O-])c(Cl)c3C)o2)ccc1O	-1	40*	-1	2	5	nt
CC1(C)Cc2c(C#N)c(NCCCO)nc(-c3ccccc3)c2CO1	-3	0	0	1	13	-22
COCCn1c(=S)[nH]c2cc(C(=O)N3CCc4ccccc4C3)ccc2c1=O	-4	-2	3	0	1	-2
COc1nc(N/N=C/c2cc3c(cc2Br)OCO3)nc(N2CCOCC2)n1	11	33*	0	-2	1	nt
CCCc1cc(=O)oc2c(CN3CCCC3)c(O)c(Cl)cc12	-6	22	-4	3	+	-10
Cc1nn(C(C)C)c(C)c1S(=O)(=O)N1CCCN(S(=O)(=O)c2cnn(C)c2)CC1	nt	nt	nt	nt	nt	-1
O=C(Cn1cc(COc2c(F)c(F)c(Br)c(F)c2F)nn1)c1ccc(O)cc1	nt	31*	nt	nt	0	0
CCN(CCNC(=O)C1CCCN(Cc2nc(-c3ccc(OC)cc3)oc2C)C1)c1ccccc1 (centres undefined)	92	-9	-6	3	1	48*
Cc1csc(NN=Cc2ccccn2)n1	nt	nt	nt	nt	nt	58*

Screening results deposited in PubChem BioAssay by several laboratories.
